# This is part of a sample that, as a whole, favours compounds with a hit. Of some 83,000 tested, about 20% had one in any assay.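 48-hour exposure, single concentration, 96-well plates; percent growth endpoint where 0 means no net growth. Active: below 10.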 Activity calls are given as the source filed them.
# Test system: HL-60(TB) leukemia
# Assay: NCI-60 one-dose screen, 48 h (100 = growth as untreated, 0 = no growth, -100 = all killed)
# Settings: 10 µM unless noted
row,SMILES,growth
1,O=C(O)c1cn(C2CC2)c2cc(N3CCN(C(=O)N4CCOCC4)CC3)c(F)cc2c1=O,90.3% (inactive)
2,COc1ccc(-c2cc(-c3ccc(Cl)cc3)nc(SCCCCCCC(=O)NO)n2)cc1,-18.2% (active)
3,N=c1c2c(=O)n3c(nc2nc2sc4ccc(Cl)cc4n12)-c1ccccc1Sc1ccccc1-3,4.46% (active)
4,COc1ccc([C@@H]2[C@@H](Cl)C(=O)N2c2cc(OC)c(OC)c(OC)c2)cc1C,-30.3% (active)
5,CCCCCC#CC(=O)O,97.4% (inactive)
6,COCc1c(-c2ccc(NC(=O)Nc3cc(C(F)(F)F)ccc3F)c(F)c2)c2c(N)ncnn2c1CN1CCOCC1,-22% (active)
7,C[N+](C)(CCCCCC[N+](C)(C)C1c2ccccc2-c2ccccc21)C1c2ccccc2-c2ccccc21,85.7% (inactive)
8,NCCNc1ccc([N+](=O)[O-])cc1,91.9% (inactive)
9,Cc1ccsc1C(=O)CC(=O)C(F)(F)C(F)(F)C(F)(F)F,107% (inactive)
10,CC(C)n1c(/C=C/[C@@H](O)C[C@@H](O)CC(=O)O)c(-c2ccc(F)cc2)c2ccccc21,91.4% (inactive)
11,COc1ccc2c(c1)OC(N)=C(C#N)C2c1ccc(F)cc1 (stereo not given),-14.7% (active)
12,Cc1ccc(-c2nc(SCC(=O)c3ccc(C#N)cc3)[nH]c(=O)c2C#N)cc1,94.2% (inactive)
13,COc1nc2ccccc2cc1-c1nc2c(cnn2-c2ccccc2)c(=O)[nH]1,11.2% (inactive)
14,CC(C)OCC(CCl)OC(=O)Nc1ccccc1 (stereo not given),97.3% (inactive)
15,Nc1nc(Cl)cc(Cl)n1,74.2% (inactive)
16,Cc1cc(C(C)(C)CC(C)(C)C)ccc1OCCOCC[N+](C)(C)Cc1ccccc1,-67.1% (active)
17,COc1cc2c3c(c1O)-c1ccccc1[C@@H]1OC(=O)N(CC2)[C@H]31,112% (inactive)
18,CC1(c2ccccc2)NC(=O)N(NC(=O)CSc2nc(-c3cccs3)nc3ccccc23)C1=O (stereo not given),91.6% (inactive)
19,NC1=CC(=O)C(=O)c2cccnc21,106% (inactive)
20,COc1c(O)cc2oc3cc(O)c(CC=C(C)C)c(O)c3c(=O)c2c1CC=C(C)C,65.9% (inactive)

row,SMILES,growth
1,COC(=O)c1cc(=O)nc(N/N=C/c2ccc(C)cc2)s1,105% (inactive)
2,CC(=O)c1cc(Nc2cc(C)nc(N)n2)cc(C(C)=O)c1,96.1% (inactive)
3,COc1ccc(/C=C(\C#N)C(=O)Nc2cccc(Nc3nc(SC)nc(-c4cccc([N+](=O)[O-])c4)c3C#N)c2)cc1OC,95% (inactive)
4,COc1ccc(C(=O)/C=C/c2cc(-c3cc(OC)c(OC)c(OC)c3)n[nH]2)cc1,23.2% (inactive)
5,Cc1ccc(-c2nc3nc(-c4ccccc4)nc(N4CCCNCC4)c3o2)cc1,-69.8% (active)
6,CN(c1ccccc1)c1ncnc2c1ncn2C,105% (inactive)
7,O=C(/C=C(/C=C/c1csc2ccccc12)OB(F)F)/C=C/c1csc2ccccc12,2.68% (active)
8,COC1=CC(c2ccc[nH]2)=N/C1=C\c1[nH]c(C)c(C)c1CCC(=O)OCc1ccccc1,-39.1% (active)
9,COc1cc(C=O)ccc1Oc1ccc([N+](=O)[O-])cc1[N+](=O)[O-],95.1% (inactive)
10,CCC(C)[C@H](NC(=O)NC(=O)NC(=O)CI)C(=O)OC (stereo not given in full),71.8% (inactive)
11,COc1ccccc1OCC(=O)N1CCCCCC1,93.6% (inactive)
12,Cc1cc2c(cc1C)[n+](Cc1ccc3ccccc3n1)cn2Cc1ccc2ccccc2n1,-49.8% (active)
13,Clc1ccc(C2=NN(c3ccc(Cl)cc3)C(c3cccc(Nc4ccnc5cc(Cl)ccc45)c3)C2)cc1 (stereo not given),102% (inactive)
14,Cc1cc(CSc2ccccc2C(=O)N2CC=C(c3ccccc3)CC2)on1,87.7% (inactive)
15,O=C(COc1cccc(/C=C2\Oc3ccc4ccccc4c3C2=O)c1)c1ccc(Cl)cc1,107% (inactive)
16,O=C(CN1C(=O)/C(=C\c2ccc(Cl)cc2)SC1=S)Nc1ncc(Cc2ccc(Cl)cc2)s1,102% (inactive)
17,CC(=O)OC1CCC2(C)C(CCC3C4CC=C(C(C)=O)C4(C)OC(=O)CC32)C1 (stereo not given),-39.8% (active)
18,NC1CCN(c2nc(Nc3cccc(C(F)(F)F)c3)c3c(=O)[nH]ccc3n2)CC1,-61.2% (active)
19,COc1cc(NCC(=O)Nc2cc(Nc3cccc(C(F)(F)F)c3)ncn2)c(Cl)c(OC)c1Cl,79.2% (inactive)
20,Cc1ccc(O)c(C(=O)O)c1,99.5% (inactive)

# Reference: PubChem BioAssay (NCI)
